The source of these data is the OligoGym collection.
Also: reference of the scale not given here.

One test addresses AP4E1. In words: pooled miR-30 sensor sort-seq; sequence = guide strand. The note with it: shRNA.
Sequence TTTTCTTCGTACAATCTCCTTA returned a sensor-assay potency score (higher = more potent) of 0.18.

TTCATTATTACAGACTTCCATA: the sensor-assay potency score (higher = more potent) is -0.778.

Turning to TTCATTGTCTGAATAAACCATG, the sensor-assay potency score (higher = more potent) was -0.705.

In turn, TACAACTGTATTCACAAGGAGA showed a sensor-assay potency score (higher = more potent) of -0.841.

TTTCAGACTACTCAGTTCCTGC: the sensor-assay potency score (higher = more potent) is -0.633.

Turning to TAACTTGAAGAAATCTCTGTGG, the sensor-assay potency score (higher = more potent) turned out to be 0.558.

TATTTGTCTCTTTCAGTCCTGT gave a sensor-assay potency score (higher = more potent) of -0.0122.

TAAAGAAGCATCTACCACCAAG yielded a sensor-assay potency score (higher = more potent) of -0.753.

The sequence TAATTTTTCTTCTTCGTGCTTG displayed a sensor-assay potency score (higher = more potent) of 0.244.

For the sequence TACATTAATTCACTTGTCCTTT, the sensor-assay potency score (higher = more potent) was -0.311.

Sequence TTTCTTTATACCTTCCAGCTTC registered a sensor-assay potency score (higher = more potent) of -0.271.

The sequence AAGAACTTGAGATTGATCCTTT had a sensor-assay potency score (higher = more potent) of 0.655.

For another test, the target named is AP4S1. The test is described as above. The following applies: shRNA.
Consider TGAATGATGAACTGTCTGGAGA, for which the sensor-assay potency score (higher = more potent) was -0.912.

The sequence TAAATAGCCATCTCGTTCTCAG displayed a sensor-assay potency score (higher = more potent) of -0.314.

ATTAACTCCAACCACAATGAAG returned a sensor-assay potency score (higher = more potent) of -1.9.

As for TTAGAAAGTCGAGTCTGCCCTT, the sensor-assay potency score (higher = more potent) stood at 0.201.

Consider TTATATTCAATGAAAGAGCATT, for which the sensor-assay potency score (higher = more potent) is -1.02.

TTTGAATGATGAACTGTCTGGA had a sensor-assay potency score (higher = more potent) of 0.922.

TTCATAAATAGCCATCTCGTTC returned a sensor-assay potency score (higher = more potent) of -1.14.

Sequence TAGAAAGTCGAGTCTGCCCTTG showed a sensor-assay potency score (higher = more potent) of -0.4.

The sequence TAAATCAAGAAAACATTCCGGA returned a sensor-assay potency score (higher = more potent) of 0.763.

TTGAATGATGAACTGTCTGGAG yielded a sensor-assay potency score (higher = more potent) of 0.198.

Consider TTGTTCATTGGATCGAGAGAGA, for which the sensor-assay potency score (higher = more potent) is -1.06.

TATATCAGCTTAAAATCCTTAT came in with a sensor-assay potency score (higher = more potent) of -0.456.

A further test concerns the target APLNR. Described as above. The note with it: shRNA.
Sequence TGTACTCACACTCAGACTGGTT displayed a sensor-assay potency score (higher = more potent) of -1.04.

In the case of TTCACTTTCATAGTCCTCCAAG, the sensor-assay potency score (higher = more potent) was -0.567.

With AAGTACAACACACACAGACAAG, the sensor-assay potency score (higher = more potent) is -1.41.

Sequence TTTTACTGCGTCCAGACTCAGG returned a sensor-assay potency score (higher = more potent) of -1.25.

In the case of AGTCTGTGTACTCACACTCAGA, the sensor-assay potency score (higher = more potent) is -2.07.

For TAGCAATGAAGATATCAGCTGA, the sensor-assay potency score (higher = more potent) came out at 0.487.

Turning to TAGCGGTCGAAGCTGAGGCCGG, the sensor-assay potency score (higher = more potent) was -1.22.

In turn, TTGACGTAGCTGATGCAGGTGC gave a sensor-assay potency score (higher = more potent) of 0.046.

For the sequence AAACACGGTCCAGAGCACCAGA, the sensor-assay potency score (higher = more potent) was -0.76.

As to TACAGCGTCTTCACCAGGTGGT, the sensor-assay potency score (higher = more potent) came to 0.0282.

TATCTAGTCAGTGTCATGGTGC returned a sensor-assay potency score (higher = more potent) of -0.323.

The sequence TATCTGCTGACACACAGCCCAC returned a sensor-assay potency score (higher = more potent) of -1.74.

In the case of TATAAGTACAACACACACAGAC, the sensor-assay potency score (higher = more potent) is 0.501.

With TTGACGAAGATGAGGTAGCTGC, the sensor-assay potency score (higher = more potent) is -0.686.

TGGATTTCTCGTGCATCTGTTC returned a sensor-assay potency score (higher = more potent) of -1.45.
